Rows were chosen to be rich in hits. Some 6.4% of all compounds tested hit in one or more screens of this group.
RORgamma inh: inhibitors of mouse ROR gamma transcriptional activity. P51450. Drosophila S2 Gal4-RORgamma UAS-luciferase reporter, 20 h. Potency, µM (doses to about 53.6 µM), usual class: inhibitors. 5.4% of 310,000 active; further: nearly all actives have a fitted effect of over 60% in size
Target sequence (P51450 whole entry, looked up, the tested form may be a part): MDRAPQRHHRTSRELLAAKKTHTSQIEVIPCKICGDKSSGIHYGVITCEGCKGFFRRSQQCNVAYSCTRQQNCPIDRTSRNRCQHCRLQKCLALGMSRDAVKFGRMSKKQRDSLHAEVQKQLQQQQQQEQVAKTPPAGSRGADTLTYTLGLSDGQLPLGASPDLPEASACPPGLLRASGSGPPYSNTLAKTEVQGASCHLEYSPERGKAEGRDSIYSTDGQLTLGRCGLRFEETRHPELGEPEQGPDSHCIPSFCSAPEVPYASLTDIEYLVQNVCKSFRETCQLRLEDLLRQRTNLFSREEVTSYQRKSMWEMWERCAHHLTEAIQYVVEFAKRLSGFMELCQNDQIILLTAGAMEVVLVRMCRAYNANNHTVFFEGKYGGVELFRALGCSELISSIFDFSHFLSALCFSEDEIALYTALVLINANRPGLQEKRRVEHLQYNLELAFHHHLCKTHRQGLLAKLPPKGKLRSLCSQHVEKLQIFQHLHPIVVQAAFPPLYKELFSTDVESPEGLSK
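ROR gamma transcriptional activity was tracked as Gal4-UAS luciferase output in stably transfected Drosophila Schneider cells, with compound added 1 hr before 700 uM copper sulfate induction and a 20 hr ambient-temperature incubation.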
Gal4-VP16 FLuc: inhibits Gal4-VP16 luciferase reporter, ROR gamma counter-screen; Drosophila S2 Gal4-VP16 UAS-luciferase, luminescence, 20 h; Potency, µM (doses to about 53.6 µM), most hits filed as inhibitors; 3.5% of 310,000 active;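 further: Gal4-VP16 expression switched on by copper sulfate through the metallothionein promoter; nearly all actives have a fitted effect of over 50% in size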
Luc counter: counter-screen: inhibitors of Kinase-Glo firefly luciferase; Potency, µM (titrated, usually from 38.3 µM), most hits filed as inhibitors; 0.28% of 200,000 active; Q27757; Kinase-Glo luciferase, ATP luminescence, 8 min; further: nearly all actives have a fitted effect of over 60% in size
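Inhibition of Kinase-Glo luciferase light generation was assessed at 10 uM ATP in pH 7.2 imidazole buffer, with luminescence measured after eight minutes at ambient temperature.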
Each line names hits and unclear results; the compound was inactive in the other large screens. The call rests on the fitted dose curve; in most records, active means well fitted curve in the direction sought with a large enough effect; inconclusive means small, poorly fitted or top-dose-only effect, or another doubt; inactive means no such curve, though single readings can be large; an effect the other way counts as inactive or inconclusive.

CCC(C)(C)n1nnnc1C(c1cccnc1)N1CCN(c2cccc(C(F)(F)F)c2)CC1 (stereo not drawn)	none
c1ccc(-c2nnc3sc(-c4csc5c4CCCC5)nn23)cc1	RORgamma inh 6.3µM, Gal4-VP16 FLuc inconclusive
Cc1cc(CNC(=S)Nc2cccc(Cl)c2Cl)nn1C	RORgamma inh inconclusive
Cc1c(OCC(=O)NC2CCN(Cc3ccccc3)CC2)ccc2c3c(c(=O)oc12)CCC3	none (no result: Luc counter)
Cc1ccc(C(=O)c2c(NC(=O)CSc3nnc(N)s3)sc3c2CCCC3)cc1	none
CN1CCN(c2ncc3nc(-c4ccccc4)c(=O)n(C)c3n2)CC1	none (no result: Luc counter)
CN(C)/C=N/C(=S)Nc1ccc(Cl)cc1Cl	RORgamma inh 12.6µM
COc1cccc(NC(=O)c2cc3cccc(OC)c3o/c2=N\O)c1	none (no result: Luc counter)
Nc1cc(C(=O)N/N=C/c2cccc([N+](=O)[O-])c2)n[nH]c1=O	none (no result: Luc counter)
COc1cc(CC(=O)NCC2CCCCC2)cc(OC)c1OC	none (no result: Luc counter)
O=C(O)c1ccccc1NC(=O)c1cc2ccccc2oc1=O	RORgamma inh 12.6µM, Gal4-VP16 FLuc inconclusive (no result: Luc counter)
COc1ccccc1N1C(=O)CC(Sc2nccc(C)n2)C1=O (stereo not drawn)	RORgamma inh 11.2µM, Gal4-VP16 FLuc inconclusive
CCc1ccc2c(c1)C1(NN=C(c3cccc4ccccc34)S1)C(=O)N2 (stereo not drawn)	RORgamma inh 2.82µM, Gal4-VP16 FLuc 2.82µM
CN(C)c1ncc2nc(-c3ccccc3)c(=O)n(Cc3ccc(F)cc3)c2n1	none (no result: Luc counter)
COC(=O)NC(/C(C(=O)OC)=C(\C)NCc1ccccc1)c1ccc2ccccc2c1 (stereo not drawn)	none (no result: Luc counter)
CC(=O)N1c2ccc(S(=O)(=O)N3CCCC(C(=O)NCc4ccccc4)C3)cc2CC1C (stereo not drawn)	none (no result: Luc counter)
O=C(O)c1ccc(NCc2nc3ccccc3n2Cc2ccccc2)cc1	none (no result: Luc counter)
CSc1nc(N)c2ncn([C@H]3O[C@H](COP(=O)(O)OP(=O)(O)O)[C@@H](O)[C@@H]3O)c2n1	none
COc1ccc(CN2CCN(Cc3ccccc3F)CC2)cc1OC	none (no result: Luc counter)
COc1ccccc1C(=O)COC(=O)c1cccc(S(=O)(=O)N2CCCC2)c1	none (no result: Luc counter)
CC(C)(C)OC(=O)NCCCCC1=CC2=CC(=O)C(C)(OC(=O)CCc3ccccc3)C(=O)C2=CO1 (stereo not drawn)	none
COc1cc(C#N)c(NC(=S)N2CCOCC2)cc1OC	none
Cc1cccc2cc(C#N)c(NCCNC(=S)NCCCN3CCOCC3)nc12	RORgamma inh 4µM
Cc1ccc(-c2cnc3ccccc3n2)cc1C	RORgamma inh 10µM, Gal4-VP16 FLuc inconclusive (no result: Luc counter)
CCCN1CCC(=O)N(C(CSc2ccc(OC)cc2)c2ccccc2)CC1 (stereo not drawn)	none (no result: Luc counter)
COc1ccc2c(c1)C(c1cc(OC)c(OC)c(OC)c1)CC(=O)O2 (stereo not drawn)	none
COc1ccc(OC)c2c1cc(C(=O)N[C@H](C(=O)N1CCC(C(=O)O)CC1)C(C)C)n2C	RORgamma inh inconclusive (no result: Luc counter)
O=C(CNC(=O)c1ccccc1Br)N/N=C/c1cc(Br)ccc1O	RORgamma inh 2.2µM, Gal4-VP16 FLuc 5µM
COc1ccc(S(=O)(=O)N2CCN(C(=O)c3cc(-c4ccc(Br)cc4)n[nH]3)CC2)cc1OC	RORgamma inh inconclusive, Gal4-VP16 FLuc 12.6µM (no result: Luc counter)
COc1cc(/C=N/NC(=O)c2ccc(Cl)cc2)ccc1OCC(=O)N1CC(C)OC(C)C1 (stereo not drawn)	none
CCOC(=O)c1sc2ncnc(NCc3ccco3)c2c1C	RORgamma inh 7.9µM, Gal4-VP16 FLuc 11µM
CCOC(=O)c1cnc2ccccc2c1Nc1ccc2c(c1)OCCO2	RORgamma inh 11µM, Gal4-VP16 FLuc inconclusive
Cc1nn(-c2ccccn2)c2c1C(c1c(F)cccc1Cl)C1=C(N2)c2ccccc2C1=O (stereo not drawn)	RORgamma inh 1.58µM, Gal4-VP16 FLuc 7.94µM
COc1ccc(C(=O)NC(=S)NCc2ccccc2)cc1OC	RORgamma inh 3.2µM, Gal4-VP16 FLuc inconclusive
CSC1=C(C#N)C(c2ccccc2Cl)C2=C(N1)c1ccccc1C2=O (stereo not drawn)	none
CCc1ccc(NC(=O)CN2C(=O)C(=O)N(Cc3ccccc3)C2=O)cc1	none
Oc1ccc(Nc2nc(-c3ccc(Cl)cc3)cs2)cc1	RORgamma inh inconclusive, Gal4-VP16 FLuc 14.1µM
O=C(N/N=C/c1ccc(O)c(O)c1)NC12CC3CC(CC(C3)C1)C2	none (no result: Luc counter)
CCOc1ccc(-n2c(=S)sc3c(=O)[nH]c(SCC(=O)C(C)(C)C)nc32)cc1	none
Cc1ccsc1C(=O)OCc1nc2ccccc2c(=O)[nH]1	RORgamma inh inconclusive, Gal4-VP16 FLuc inconclusive
O=C1CN(C(=S)NC(=O)c2ccc(-c3ccccc3)cc2)CCN1	RORgamma inh 1.78µM, Gal4-VP16 FLuc 10µM
CCc1cccc(C)c1NC(=O)c1ccc2c(c1)CCN2S(C)(=O)=O	none (no result: Luc counter)
COc1ccc(NC(=S)NC2CC3CCC2C3)c(OC)c1 (stereo not drawn)	RORgamma inh 5.01µM, Gal4-VP16 FLuc 11.2µM (no result: Luc counter)
COC(=O)/C=C1\S/C(=N/N=C/c2ccccc2)NC1=O	RORgamma inh inconclusive, Gal4-VP16 FLuc inconclusive
Cc1ccc(CNC(=O)C2CCN(c3nn4c(=O)cc(C)nc4s3)CC2)cc1	none (no result: Luc counter)
Cc1cccc(NC(=O)CCS(=O)(=O)c2ccc(Br)cc2)c1	none (no result: Luc counter)
O=C(CCN1CCCCC1)c1ccc2c(c1)OCCO2	RORgamma inh 11.2µM, Gal4-VP16 FLuc 7.94µM
CCOc1cc(C(=O)OCC(=O)c2cc(C)n(CC3CCCO3)c2C)ccc1OCC(=O)N1CCOCC1 (stereo not drawn)	none
Cc1ccc(C(C)NC(=S)NC2CCCCC2)cc1C (stereo not drawn)	RORgamma inh 2.5µM, Gal4-VP16 FLuc 4µM (no result: Luc counter)
CCCn1c(=O)c(C(=O)NNS(=O)(=O)c2ccc(NC(=O)OC)cc2)c(O)c2ccccc21	none (no result: Luc counter)
CCOc1ccc(-c2ccc(/C=C3/C(=N)N4C=CSC4=NC3=O)o2)c([N+](=O)[O-])c1	RORgamma inh 2.51µM, Gal4-VP16 FLuc 3.55µM
CC(C#N)Sc1ncnc2sc(-c3ccccc3)cc12 (stereo not drawn)	none (no result: Luc counter)
COc1ccc(C2c3ccc4ccccc4c3Oc3ncn(CCCO)c(=N)c32)cc1OC (stereo not drawn)	none (no result: Luc counter)
Cc1cccc2c1-c1sc(C(=O)Nc3cccnc3)cc1CO2	none (no result: Luc counter)
COC(=O)c1sc(N2CCN(c3ccc(Cl)cc3)CC2)nc1N	RORgamma inh inconclusive
CCOc1cc(OCC)cc(C(=O)NC(=S)Nc2cccc(C(F)(F)F)c2)c1	RORgamma inh 5µM
Cc1nc(-c2ccc(C(F)(F)F)cc2)sc1C(=O)NN	RORgamma inh 4.47µM, Gal4-VP16 FLuc 3.55µM (no result: Luc counter)
C/C(=N/NC(=O)c1cc(O)c(O)c(O)c1)c1ccc([N+](=O)[O-])cc1	none
CC(C)C(=O)Nc1ccc(N2CCN(C(=O)c3cccs3)CC2)cc1	none
CNC(=O)c1cc2c(=O)n3cc(C)ccc3nc2n(Cc2ccco2)c1=N	RORgamma inh 11µM, Gal4-VP16 FLuc inconclusive
Cc1ccc(C(=O)NNc2ncnc3c2cnn3C)cc1	none (no result: Luc counter)

High-throughput results from PubChem BioAssay.
